The record followed here is PubChem BioAssay (NCI).

Structures are written as SMILES. Compounds without any hit were thinned out: in the full panel of roughly 79,000, 15% have a hit. Activity calls are given as the source filed them. No stated cut-off is given here; in the data, active means growth inhibition above about 70%; inactive means the rest.

The experiment can be described thus: NCI Yeast Anticancer Drug Screen. Data for the rad50 strain (AID 155).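 Further: 0% = growth of vehicle-only cultures of the same strain.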 As to conditions: S. cerevisiae rad50 strain growth inhibition; at 50.0 µM (retest, dose inferred, filed as 5.0); hits give high values. The method, boiled down: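 Yeast carrying a defined DNA repair defect were exposed to test compounds, and growth was compared with vehicle-treated controls to give percent inhibition.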
For the compound `CCC1(c2ccc(N3C(=O)c4ccccc4C3=O)cc2)CCC(=O)NC1=O` (stereo not given), the growth inhibition is -3% (inactive).

As to `CN(C)c1c([N+](=O)[O-])cc(N2C(=O)C=CC2=O)cc1[N+](=O)[O-]`, the growth inhibition was 91% (active).

On to `CCOC1(OCC)Oc2c(Cl)c(Cl)c(Cl)c(Cl)c2OC1(OCC)OCC`, for which the growth inhibition was 97% (active).

Turning to `CC(=O)NC1=C(Oc2ccccc2)C(=O)c2ccccc2C1=O`, the growth inhibition is 99% (active).

`CC1SC(=S)N(c2ccc(Cl)cc2)C1=O` (stereo not given): the growth inhibition is 68% (inactive).

On to `CC(NNC(=S)N1CC2CCC(CC2)C1)c1cc2ccccc2cn1` (stereo not given), for which the growth inhibition was 97% (active).

Consider `CCCCCCCCCCCCCC(=O)N1CCOCC1`, for which the growth inhibition was 99% (active).

Regarding `COC(O)C(=O)c1c2c(cc3c1CC1(Cc4cc5c(cc4C1)CCC5)C3)CCC2` (stereo not given), the growth inhibition is 98% (active).

On to `CCC(=O)OCC(=O)c1ccc(-c2ccccc2)cc1`, for which the growth inhibition was -20% (inactive).

Take `CN(Cc1cnc2nc(N)nc(N)c2n1)c1ccc(C(=O)NC(CCC(=O)O)C(=O)O)cc1` (stereo not given): the growth inhibition is 5% (inactive).

For `COc1ccc(C(=O)Nc2ccc(O)c(=O)cc2)cc1`, the growth inhibition was 42% (inactive).

For the compound `c1cc[c]([Sn]([NH]c2ncnc3[nH]cnc23)([NH]c2ncnc3[nH]cnc23)[c]2ccccc2)cc1`, the growth inhibition was 93% (active).

Consider `CCCCCCCCCCCC1C(C#N)C(=O)NC(=O)C1C#N` (stereo not given), for which the growth inhibition is 92% (active).

For `c1ccc(CSc2nnc3c4ccccc4c4ccccc4c3n2)cc1`, the growth inhibition is 5% (inactive).

As to `Cc1ccc(-n2cc(-c3ccc(Cl)cc3)c3c(N)ncnc32)cc1`, the growth inhibition is 95% (active).

For `C[C@]12CCC3[C@@H](CC[C@@H]4c5nonc5CC[C@]34C)C1CCC(=O)N2` (stereo not given in full), the growth inhibition is 24% (inactive).

In the case of `CCN(CC)Cc1cc(N=Nc2c(O)ccc3c(N=Nc4ccc(O)c(CN(CC)CC)c4)c(O)ccc23)ccc1O`, the growth inhibition was 86% (active).

As to `CC(C)(C)c1ccc(OC(=O)Nc2ccc(Cl)cc2[N+](=O)[O-])c(Br)c1`, the growth inhibition was 32% (inactive).

Regarding `CCC(CCCN(CC)CCc1ccccc1)OC(=O)c1cc(OC)c(OC)c(OC)c1` (stereo not given), the growth inhibition was 17% (inactive).

With `CCN1/C(=C\c2cc[n+](CC)c3ccccc23)C=Cc2ccccc21`, the growth inhibition is 96% (active).

For the compound `CC1=C(C(=O)Nc2ccccc2C)C(c2ccc(Cl)c(Cl)c2)C(C(=O)Nc2ccccc2C)=C(C)N1`, the growth inhibition was 5% (inactive).

With `Clc1ccc2nc3c(c(N4CCOCC4)c2c1)CCCC3`, the growth inhibition was 97% (active).

On to `N#Cc1cc2cccn2c2c1cnn2-c1ccccc1`, for which the growth inhibition was -5% (inactive).

Take `COc1cccc(C2c3cc4c(cc3OC(Nc3ccccc3)C2C)OCO4)c1O` (stereo not given): the growth inhibition was 97% (active).

On to `Nc1nc(-c2ccccc2)c(-c2ccccc2)c(-c2nc(N)nc(-c3ccccc3)c2-c2ccccc2)n1`, for which the growth inhibition is -3% (inactive).

Regarding `CCOC(C)c1ccccc1` (stereo not given), the growth inhibition is 90% (active).

As to `O=C1OC(CCCl)(c2ccccc2)CC1CN1CCOCC1` (stereo not given), the growth inhibition is 81% (active).

Regarding `OC(Cc1ccccc1)(c1ccccc1)C(O)(Cc1ccccc1)c1ccccc1` (stereo not given), the growth inhibition was 79% (active).

On to `COc1ccc(N=N/N=c2\sc3cc(OC)ccc3n2C)cc1`, for which the growth inhibition is 80% (active).

For the compound `CCCCCC(CO)C(O)(C(F)(F)F)C(F)(F)F` (stereo not given), the growth inhibition is -5% (inactive).

As to `CC1=C(C(=O)Nc2ccccc2)C(c2ccccc2F)C(C(=O)Nc2ccccc2)=C(C)N1`, the growth inhibition was 27% (inactive).

For the compound `CCOCCC(=O)NNc1ccccc1`, the growth inhibition is 43% (inactive).

Turning to `CCOC(=O)C(Br)C(Br)c1cccc([N+](=O)[O-])c1` (stereo not given), the growth inhibition is 99% (active).

Consider `Cc1ccc(-c2c(C#N)c(-c3ccccc3)n(NS(=O)(=O)c3ccc(C)cc3)c(=O)c2C#N)cc1`, for which the growth inhibition is 73% (active).

In the case of `CNC(=O)N1N[C@H](c2ccccc2)[C@@H]1c1ccccc1`, the growth inhibition was 69% (inactive).

In the case of `CCCCCCCCCN(CCCCCCCCC)CC(O)c1cc2c(c3ccccc13)CCCC2` (stereo not given), the growth inhibition was 93% (active).

Regarding `O=C(O)C(c1ccc(Cl)cc1)c1ccc(Cl)cc1`, the growth inhibition is 98% (active).

As for `O=C1c2ccc3ccccc3c2CN2C(=O)CCC12` (stereo not given), the growth inhibition is 83% (active).

As to `CCCCCCCCCCCCCCCCNc1ccn(C2CC(OP(=O)(O)OCC3OC(n4cc(CC)c(=O)[nH]c4=O)CC3O)C(CO)O2)c(=O)n1` (stereo not given), the growth inhibition is 97% (active).

`Cc1cc(Cl)c(O)c(-c2cc(-c3cccc([N+](=O)[O-])c3)c3c(N)[nH]c(=S)nc3n2)c1`: the growth inhibition was 46% (inactive).
